# Test results reported in PubChem BioAssay AID720706 (Broad Institute, 2013).
# Several values for one entry are separate records, joined by “and”; a condition that tells them apart may be missing. Identical values can stand only once. Out of some 350,000 compounds screened, about 5,500 (1.6%) were called active.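 How the source made its calls: active means significant combined selectivity score with lowered wild-type GFP, culture density cut under 30%, mutant RFP and density less affected; inactive means any of these conditions unmet.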 Shown is part of a subset that was picked to be rich in actives.
# Assay: reduced GFP signal of wild-type E. coli, primary screen, bacterial rRNA inhibitor project, GFP/RFP fluorescence, OD600, single point (AID 720706)
# Details: E. coli WT GFP vs humanized-ribosome RFP mutants, 24 h; GFP signal change (wild-type ribosome): stronger effect = lower value, concentration not given here unless noted; OD600 change: measured here: OD600 growth unless noted; RFP signal change: measured here: RFP humanized mutant strains, concentration not given here unless noted
Structure (SMILES),GFP signal change (wild-type ribosome),OD600 change,RFP signal change
O=C1CC(=O)N(Cc2ccccc2)C(=O)N1CCCCCCN1C(=O)CC(=O)N(Cc2ccccc2)C1=O,-23.4% (active),8%,-3.78%
FC(F)(F)CN1CC2NC(C1)C2c1ccc(Br)cc1 (stereo not given),"-1.54% [stronger effect = lower value, DMSO median 0, no signal -100] (inactive)","-0.568% [measured here: OD600 growth, DMSO median 0, no signal -100]","-0.0575% [measured here: RFP humanized mutant strains, DMSO median 0, no signal -100, concentration not given here]"
C[C@]12CCC3C(CC[C@H]4[C@H](O)[C@H](O)CC[C@]34C)C1CCC2=O (stereo not given in full),-22.2% (inactive),-18.8%,3.96%
O=S(=O)(c1ccccc1)N1CCC2CCNC2C1 (stereo not given),"32.8% [stronger effect = lower value, DMSO median 0, no signal -100] (inactive)","20.2% [measured here: OD600 growth, DMSO median 0, no signal -100]","4.31% [measured here: RFP humanized mutant strains, DMSO median 0, no signal -100, concentration not given here]"
COC(=O)[C@@H]1[C@@H](CO)[C@@H]2Cn3c(ccc(-c4ccc(F)cc4)c3=O)[C@H]1N2C(C)=O,-1.54% (inactive),-1.06%,-2.02%
CCOc1ccc(-c2cc(C)[n+](CCN(CC)CC)c(-c3ccc(OCC)cc3)c2)cc1,-47.8% (active),-15.2%,-13.2%
C/C(=N/O)c1ccc2ccc3ccccc3c2c1,-48% (active),-16.4%,-10.4%
O=C(CN1CCCC1=O)NCCc1ccccc1,13.1% (inactive),9.85%,2.04%
CN(C)CC1Oc2ccccc2OC1(O)c1ccccc1 (stereo not given),-40.9% (active),-11.5%,-12.2%
C=CCN1[C@@H]2CN(S(C)(=O)=O)C[C@H]1C2c1ccc(Br)cc1 (stereo not given in full),"0.44% [stronger effect = lower value, DMSO median 0, no signal -100] (inactive)","-2.24% [measured here: OD600 growth, DMSO median 0, no signal -100]","0.309% [measured here: RFP humanized mutant strains, DMSO median 0, no signal -100, concentration not given here]"
CC12CCC3C(CCC4CC(=O)CCC43C)C1CC(=NO)C2=O (stereo not given),-22% (active),-9.98%,4.28%
CN(c1ccccc1)c1ccc([N+](=O)[O-])c2nonc12,-8.38% (active),-3.73%,-4.23%
O=C(O)[C@H]1[C@H](CO)[C@H]2Cn3c(cccc3=O)[C@@H]1N2C(=O)c1ccccc1,2.42% (inactive),7.83%,-1.92%
COc1ccccc1CN1[C@@H](CO)[C@@H](c2ccccc2)C12CN(C(=O)Cc1ccccc1)C2,"-13.7% [stronger effect = lower value, DMSO median 0, no signal -100] (inactive)","-27.1% [measured here: OD600 growth, DMSO median 0, no signal -100]","-0.899% [measured here: RFP humanized mutant strains, DMSO median 0, no signal -100, concentration not given here]"
O=C(Cc1ccncc1)N1CCCCN2[C@H](CO)[C@@H](c3ccc(C#CC4(O)CCCC4)cc3)[C@H]2C1,5.65% (inactive),9.16%,1.41%
C[C@]12CCC3C(CC[C@H]4C[C@@H](O)CC[C@]34C)C1C[C@@H](O)[C@H]2O (stereo not given in full),-1.03% (inactive),2.49%,0.13%
FC(F)(F)CN1CC2C(c3ccc(Br)cc3)C(C1)N2CC1CC1 (stereo not given),"-5.85% [stronger effect = lower value, DMSO median 0, no signal -100] (inactive)","-3.54% [measured here: OD600 growth, DMSO median 0, no signal -100]","-0.25% [measured here: RFP humanized mutant strains, DMSO median 0, no signal -100, concentration not given here]"
Clc1ccc([C@@H]2CC3CCC2N3)cn1 (stereo not given in full),"0.922% [stronger effect = lower value, DMSO median 0, no signal -100] (inactive)","-1.31% [measured here: OD600 growth, DMSO median 0, no signal -100]","-1.9% [measured here: RFP humanized mutant strains, DMSO median 0, no signal -100, concentration not given here]"
Cc1ncoc1C(=O)NCC1=C(c2cccc3ccccc23)C[C@@H]2CC[C@H]1N2Cc1ccco1,5.41% (inactive),-0.665%,-7.54%
CCN(CC)c1ccc([N+](=O)[O-])c2cccnc12,-44.1% (inactive),-57.8%,-2.59%
COC(=O)[C@@H]1[C@@H](CO)[C@@H]2Cn3c(ccc(C4=CCCCC4)c3=O)[C@H]1N2CC1CC1,-0.199% (inactive),-2.21%,-0.887%
COC(=O)[C@@H]1[C@@H](CO)[C@@H]2Cn3c(ccc(-c4cccc(C(=O)N(C)C)c4)c3=O)[C@H]1N2C(=O)NC(C)C,1.25% (inactive),8.61%,-0.784%
O=[N+]([O-])c1cnc2ccc3ccccc3c2c1,-67.7% (inactive),-75.7%,-31.1%
Brc1ccc2c(c1)CNCc1cnnn1-2,"21.4% [stronger effect = lower value, DMSO median 0, no signal -100] (inactive)","6.17% [measured here: OD600 growth, DMSO median 0, no signal -100]","0.786% [measured here: RFP humanized mutant strains, DMSO median 0, no signal -100, concentration not given here]"
CCC(C)NC1(c2ccccc2)CCCCC1 (stereo not given),11.4% (inactive),7.39%,4.1%
C/C=C/c1ccc(C2[C@@H]3CN(S(C)(=O)=O)C[C@H]2N3)cc1 (stereo not given in full),"0.848% [stronger effect = lower value, DMSO median 0, no signal -100] (inactive)","10.1% [measured here: OD600 growth, DMSO median 0, no signal -100]","0.743% [measured here: RFP humanized mutant strains, DMSO median 0, no signal -100, concentration not given here]"
CS(=O)(=O)N1CCC2CCNC2C1 (stereo not given),"-44.3% [stronger effect = lower value, DMSO median 0, no signal -100] (inactive)","-74.4% [measured here: OD600 growth, DMSO median 0, no signal -100]","-13% [measured here: RFP humanized mutant strains, DMSO median 0, no signal -100, concentration not given here]"
COc1cccc(-c2ccc3n(c2=O)C[C@@H]2[C@@H](CO)[C@H](C(=O)O)[C@H]3N2C(=O)c2cnccn2)c1,0.18% (inactive),2.71%,-2.44%
O=C(Cc1ccccc1)N1CCCCN2[C@H](C1)[C@H](c1ccc(C#CC3(O)CCCC3)cc1)[C@@H]2CO,-0.103% (inactive),-5.65%,-2.06%
CC(=O)N1C[C@@H]2C(c3ccc(Br)cc3)[C@H](C1)N2C (stereo not given in full),"-0.325% [stronger effect = lower value, DMSO median 0, no signal -100] (inactive) and 1.25% [stronger effect = lower value, DMSO median 0, no signal -100] (inactive)","4.6% [measured here: OD600 growth, DMSO median 0, no signal -100] and 7.11% [measured here: OD600 growth, DMSO median 0, no signal -100]","-3.94% [measured here: RFP humanized mutant strains, DMSO median 0, no signal -100, concentration not given here] and 0.471% [measured here: RFP humanized mutant strains, DMSO median 0, no signal -100, concentration not given here]"
